Test results from PubChem BioAssay.
“And” between values parts separate entries of the source, which are not always exact repeats. Equal entries are not always repeated. A structure can be active in one record and inactive in another. The source made the active and inactive calls.

Key:
[1] = small molecules captured by biotinylated probe aFSTL3 – biochemical, small-molecule microarray, fluorescence 635/667, stem cell growth factor project, primary screen (AID 1064); conditions: higher = more signal;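 further: measures binding of the biotinylated anti-FSTL3 antibody to printed compounds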
[2] = binders from COS7 lysate, DM2A8 probe, primary screen, torsin A project, cell lysate, small-molecule microarray, fluorescence 635/667 (AID 1065); conditions: higher = more signal, COS7 lysate expressing mutant human TOR1A
[3] = small molecules captured by biotinylated probe aFGF2 – biochemical, small-molecule microarray, fluorescence 635/667, stem cell growth factor project, primary screen (AID 1067); conditions: higher = more signal;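 further: measures binding of biotinylated aFGF2 protein to printed compounds on slides; z-score merges feature fluorescence and signal-to-noise across triplicate slides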
[4] = small molecules captured by biotinylated probe aFGF10 – biochemical, small-molecule microarray, fluorescence 635/667, stem cell growth factor project, primary screen (AID 1071); conditions: higher = more signal;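 further: score merges 667 nm spot intensity and signal to noise from triplicate slides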
[5] = biological target: Neurogenic locus notch homolog protein 2 (Homo sapiens) (UniProt Q04721); assay: small molecules binding Notch2 protein – biochemical, small-molecule microarray, 635 nm fluorescence, stem cell growth factors, primary screen (AID 1073); conditions: higher = more signal
Chain of Neurogenic locus notch homolog protein 2 (Homo sapiens) (Q04721 whole entry, looked up, canonical isoform): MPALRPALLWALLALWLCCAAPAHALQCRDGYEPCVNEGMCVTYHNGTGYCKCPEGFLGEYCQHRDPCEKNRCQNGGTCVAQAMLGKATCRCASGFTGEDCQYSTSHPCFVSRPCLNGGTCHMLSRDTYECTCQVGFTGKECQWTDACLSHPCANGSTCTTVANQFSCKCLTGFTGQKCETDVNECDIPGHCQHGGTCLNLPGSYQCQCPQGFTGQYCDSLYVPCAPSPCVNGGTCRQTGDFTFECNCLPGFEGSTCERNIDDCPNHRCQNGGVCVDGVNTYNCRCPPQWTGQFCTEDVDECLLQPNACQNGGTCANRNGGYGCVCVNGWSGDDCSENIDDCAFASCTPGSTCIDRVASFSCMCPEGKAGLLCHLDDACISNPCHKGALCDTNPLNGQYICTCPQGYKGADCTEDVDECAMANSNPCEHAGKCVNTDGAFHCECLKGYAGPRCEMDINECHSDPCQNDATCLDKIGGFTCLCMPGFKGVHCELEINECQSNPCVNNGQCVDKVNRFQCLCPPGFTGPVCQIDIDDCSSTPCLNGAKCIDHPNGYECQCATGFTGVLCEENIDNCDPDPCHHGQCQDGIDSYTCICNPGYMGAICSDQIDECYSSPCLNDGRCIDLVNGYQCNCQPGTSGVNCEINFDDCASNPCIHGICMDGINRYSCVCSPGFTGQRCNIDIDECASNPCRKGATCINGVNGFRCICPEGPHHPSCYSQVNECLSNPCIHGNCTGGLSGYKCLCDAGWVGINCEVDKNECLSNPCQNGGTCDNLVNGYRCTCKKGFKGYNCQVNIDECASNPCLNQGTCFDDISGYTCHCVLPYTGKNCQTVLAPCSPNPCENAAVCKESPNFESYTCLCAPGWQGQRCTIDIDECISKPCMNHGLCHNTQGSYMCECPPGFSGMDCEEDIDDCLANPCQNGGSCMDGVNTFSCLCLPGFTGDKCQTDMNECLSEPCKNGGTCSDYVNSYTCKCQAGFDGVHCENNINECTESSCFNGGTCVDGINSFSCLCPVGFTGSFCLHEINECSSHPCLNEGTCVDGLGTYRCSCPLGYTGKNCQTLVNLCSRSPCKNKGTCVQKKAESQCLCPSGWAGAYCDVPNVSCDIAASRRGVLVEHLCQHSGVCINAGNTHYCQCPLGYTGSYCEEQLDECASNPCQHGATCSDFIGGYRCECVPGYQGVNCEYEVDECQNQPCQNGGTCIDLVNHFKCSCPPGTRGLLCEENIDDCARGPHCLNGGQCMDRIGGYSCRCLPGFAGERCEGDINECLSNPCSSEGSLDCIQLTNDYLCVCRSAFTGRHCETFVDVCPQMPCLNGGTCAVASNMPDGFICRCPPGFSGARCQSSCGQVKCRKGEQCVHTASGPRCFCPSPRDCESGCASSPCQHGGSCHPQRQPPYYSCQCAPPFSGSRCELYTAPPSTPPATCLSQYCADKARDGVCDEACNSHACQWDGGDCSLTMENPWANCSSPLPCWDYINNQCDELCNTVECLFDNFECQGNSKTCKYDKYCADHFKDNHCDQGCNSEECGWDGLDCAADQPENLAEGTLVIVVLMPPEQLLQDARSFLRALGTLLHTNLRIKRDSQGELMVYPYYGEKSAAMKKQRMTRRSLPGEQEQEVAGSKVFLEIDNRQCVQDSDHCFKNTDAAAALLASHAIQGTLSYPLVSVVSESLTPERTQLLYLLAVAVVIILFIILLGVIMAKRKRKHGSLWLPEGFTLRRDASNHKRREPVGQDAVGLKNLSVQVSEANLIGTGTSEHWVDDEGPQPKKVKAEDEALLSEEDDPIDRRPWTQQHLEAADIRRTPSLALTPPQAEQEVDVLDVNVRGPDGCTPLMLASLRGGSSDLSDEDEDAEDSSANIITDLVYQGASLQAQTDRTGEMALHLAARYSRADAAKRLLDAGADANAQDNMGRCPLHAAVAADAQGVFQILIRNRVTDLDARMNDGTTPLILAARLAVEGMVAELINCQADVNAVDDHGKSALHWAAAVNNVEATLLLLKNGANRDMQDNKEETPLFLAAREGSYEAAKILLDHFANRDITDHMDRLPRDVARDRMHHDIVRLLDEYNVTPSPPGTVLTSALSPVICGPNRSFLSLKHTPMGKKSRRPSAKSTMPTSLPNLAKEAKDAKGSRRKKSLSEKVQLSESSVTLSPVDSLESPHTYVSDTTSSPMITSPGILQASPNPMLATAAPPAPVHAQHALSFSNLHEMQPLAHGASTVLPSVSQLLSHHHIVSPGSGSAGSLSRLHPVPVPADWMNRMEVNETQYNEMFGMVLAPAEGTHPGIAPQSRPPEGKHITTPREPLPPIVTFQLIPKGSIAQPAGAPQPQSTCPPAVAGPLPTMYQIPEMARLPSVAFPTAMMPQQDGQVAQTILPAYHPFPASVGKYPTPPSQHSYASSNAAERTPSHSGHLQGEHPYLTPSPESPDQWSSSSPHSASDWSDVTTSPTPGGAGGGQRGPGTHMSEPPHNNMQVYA

[6] = biological target: Pro-neuregulin-1, membrane-bound isoform (Homo sapiens) (UniProt Q02297); assay: small molecules binding neuregulin-1 protein – biochemical, small-molecule microarray, fluorescence 635/667, psychiatric disease protein project, primary screen (AID 1075); conditions: NRG1 binding, 635 nm fluorescence, higher = more signal;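 further: score combines 667 nm spot fluorescence with signal to noise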
Chain of Pro-neuregulin-1, membrane-bound isoform (Homo sapiens) (Q02297 whole entry, looked up, the tested form may be a part, canonical isoform): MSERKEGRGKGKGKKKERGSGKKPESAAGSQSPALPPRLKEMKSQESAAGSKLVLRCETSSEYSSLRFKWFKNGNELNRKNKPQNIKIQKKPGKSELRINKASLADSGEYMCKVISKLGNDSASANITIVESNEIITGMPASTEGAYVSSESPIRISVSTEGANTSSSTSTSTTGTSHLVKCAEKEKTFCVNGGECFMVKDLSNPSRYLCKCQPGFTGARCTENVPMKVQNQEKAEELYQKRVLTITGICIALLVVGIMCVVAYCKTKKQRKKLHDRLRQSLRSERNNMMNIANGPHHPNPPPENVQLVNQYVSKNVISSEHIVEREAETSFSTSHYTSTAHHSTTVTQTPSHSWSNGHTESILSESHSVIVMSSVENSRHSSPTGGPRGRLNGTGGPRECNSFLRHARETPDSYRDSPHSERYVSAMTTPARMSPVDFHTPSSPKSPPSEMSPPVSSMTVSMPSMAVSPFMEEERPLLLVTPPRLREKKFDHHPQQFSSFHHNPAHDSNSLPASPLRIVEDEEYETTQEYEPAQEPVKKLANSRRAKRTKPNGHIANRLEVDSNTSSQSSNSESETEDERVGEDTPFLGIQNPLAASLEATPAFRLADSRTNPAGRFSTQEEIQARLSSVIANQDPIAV

[7] = tested on: Neuregulin-1 EGF-like domain; assay: small molecules binding NRG1 EGF domain – biochemical, small-molecule microarray, 635 nm fluorescence, primary screen (AID 1081); conditions: higher = more signal;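 further: binding of the protein to compounds printed on small-molecule microarray slides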
[8] = FRG1 expression reporter modulators in myotubes – cell-based, C2C12 myotubes, firefly/Renilla luciferase, luminescence, FRG1 inhibition for FSHD, primary screen (AID 1084); conditions: FRG1 promoter luciferase, higher = more signal, called active from +8 up or from −8 down
[9] = small molecules captured by biotinylated probe aFST – biochemical, small-molecule microarray, fluorescence 635/667, stem cell growth factor project, primary screen (AID 1086); conditions: higher = more signal;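 further: score merges 667 nm fluorescence with signal-to-noise of each printed compound spot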
[10] = binders of probe aHhip on microarray, primary screen, stem cell growth factor project, biochemical, small-molecule microarray, fluorescence 635/667 (AID 1087); conditions: higher = more signal;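 further: score merges spot fluorescence at 667nm with spot signal to noise ratio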
[11] = tested on: PRMT1 (protein arginine N-methyltransferase 1); assay: small molecules binding arginine methyltransferase PRMT1 – biochemical, small-molecule microarray, 635 nm fluorescence, primary screen (AID 1088); conditions: higher = more signal;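 further: binding of Prmt1 protein to compounds spotted on small-molecule microarray slides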
[12] = growth effects on S. cerevisiae YJM789 – YJM789 clinical isolate, OD600, 24 h, basal, primary screen (AID 1089); conditions: higher = more signal, called active from +8 up or from −8 down;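 further: growth of clinical yeast isolate S. cerevisiae YJM 789 seeded 1000 cells per well; test concentration not given here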
[13] = S. pombe growth modifiers, basal conditions – strain 972, OD600, 24 h, no modulator, primary screen (AID 1090);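 further: basal condition with compound alone and no growth modifier present; test concentration not given here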; conditions: S. pombe 972 growth, higher = more signal, called active from +8 up or from −8 down
[14] = budding yeast growth modifiers under rapamycin – strain BY4716, OD600, 96 h, primary screen (AID 1091); further: test concentration not given here; conditions: S. cerevisiae BY4716 + rapamycin, higher = more signal, called active from +8 up or from −8 down
[15] = biological target: Torsin-1A-interacting protein 2 (Homo sapiens) (UniProt Q8NFQ8); assay: small molecules binding lysate-expressed LULL1 – cell lysate, human LULL1 lysate, 635/667 nm fluorescence, primary screen (AID 1092); conditions: small-molecule microarray, hLULL1 lysate binding, 635 nm fluorescence; higher = more signal;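 further: probe is lysate of COS7 cells overexpressing human LULL1; score merges per-feature 667 nm fluorescence with signal-to-noise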
Chain of Torsin-1A-interacting protein 2 (Homo sapiens) (Q8NFQ8 whole entry, looked up): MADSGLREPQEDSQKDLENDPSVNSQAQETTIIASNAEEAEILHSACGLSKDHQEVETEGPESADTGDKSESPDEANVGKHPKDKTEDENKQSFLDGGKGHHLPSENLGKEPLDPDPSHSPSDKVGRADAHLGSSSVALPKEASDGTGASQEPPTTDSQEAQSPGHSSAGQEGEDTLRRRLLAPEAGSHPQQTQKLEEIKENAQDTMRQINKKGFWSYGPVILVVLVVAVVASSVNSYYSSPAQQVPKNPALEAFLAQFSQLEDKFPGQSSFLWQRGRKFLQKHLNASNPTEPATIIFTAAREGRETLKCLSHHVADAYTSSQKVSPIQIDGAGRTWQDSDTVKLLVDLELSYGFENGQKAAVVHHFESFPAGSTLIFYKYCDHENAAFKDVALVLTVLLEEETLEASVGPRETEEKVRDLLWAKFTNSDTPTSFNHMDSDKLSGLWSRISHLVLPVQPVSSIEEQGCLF

[16] = optical density change of DRC41 E. coli – strain DRC41, OD650, 24 h, E. coli filamentation project, primary screen (AID 1093);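 further: MC1000 strain lacking acrAB efflux and sulA so SOS filamentation is blocked; test concentration not given here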; conditions: E. coli DRC41 growth, higher = more signal, called active from +8 up or from −8 down
[17] = probe aLefty2 binding to arrayed compounds – biochemical, biotinylated probe, 635/667 nm fluorescence, primary screen (AID 1094); conditions: small-molecule microarray, higher = more signal;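 further: score merges spot fluorescence near 667 nm with spot signal-to-noise ratio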
[18] = tested on: Noggin (protein binding on small-molecule microarray); assay: small molecules binding Noggin protein – biochemical, 635/667 nm fluorescence, primary screen (AID 1095); conditions: 635 nm fluorescence, higher = more signal;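 further: score merges 667 nm feature fluorescence with signal to noise over triplicate slides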
[19] = biological target: Neurogenic locus notch homolog protein 3 (Homo sapiens) (UniProt Q9UM47); assay: small molecules binding NOTCH3 protein – biochemical, 635/667 nm fluorescence, primary screen (AID 1096); conditions: small-molecule microarray, 635 nm fluorescence, higher = more signal
[20] = probe aEGFR binding to arrayed compounds – biochemical, biotinylated probe, 635/667 nm fluorescence, primary screen (AID 1097); conditions: small-molecule microarray, higher = more signal;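 further: probe is a biotinylated anti-EGFR antibody binding compounds printed on slides; score combines fluorescence near 667 nm and signal to noise of each spot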

SMILES	composite z-score [1]	composite z-score [2]	composite z-score [3]	composite z-score [4]	composite z-score [5]	composite z-score [6]	composite z-score [7]	z-score [8]	composite z-score [9]	composite z-score [10]	composite z-score [11]	z-score [12]	z-score [13]	z-score [14]	composite z-score [15]	z-score [16]	composite z-score [17]	composite z-score [18]	composite z-score [19]	composite z-score [20]
COC(=O)C1=C(C)N(Cc2ccccc2)[C@]23O[C@](C(=O)OC)(C(=O)N2[C@@H]1c1ccccc1)[C@H]1C(=O)N(c2ccccc2)C(=O)[C@H]13	-0.387 and -0.343	0.446 and 0.277	-0.0747 and 0.41	-0.116 and 0.883	1.18 and 0.445	0.288 and 0.212	1.07 and 1.09	-0.507 (inactive) and -0.154 (inactive)	0.0931 and 0.64	0.192 and -0.0672	0.343 and -0.0383	0.434 (inactive) and 0.397 (inactive)	-0.261 (inactive) and -0.858 (inactive)	-0.558 (inactive) and 0.264 (inactive)	1.14 and 0.69	0.102 (inactive) and 0.185 (inactive)	-0.0812 and -0.0245	0.468 and 0.611	0.649 and 1.11	0.253 and 0.0534
CCCC[C@@H]1CN2[C@H](c3ccc(Br)cc3)[C@@H](C)CC[C@H]2C(=O)O1	-0.419 and -0.254	-0.309 and 0.41	-0.129 and -0.103	-0.0574 and -0.132	-0.118 and -0.134	0.0412 and -0.139	-0.246 and -0.605	-1.09 (inactive) and 0.204 (inactive)	-0.0739 and -0.0224	0.0264 and -0.0237	-0.214 and 0.499	-0.156 (inactive) and -0.142 (inactive)	-19.4 (active) and -17.4 (active)	-0.269 (inactive) and -0.224 (inactive)	-0.461 and -0.18	0.298 (inactive) and 0.24 (inactive)	-0.234 and -0.145	0.16 and 0.31	-0.391 and -0.433	-0.174 and -0.137
CCOC(=O)NN=C1C[C@@H](O)[C@@H](O)[C@@H]2[C@@H]3C(=O)N(Cc4ccc5c(c4)OCO5)C(=O)[C@@H]3CC[C@@H]12	-0.441	0.16	-0.121	0.505	0.34	0.416	0.858	-0.544 (inactive)	0.16	0.007	0.365	0.282 (inactive)	-0.117 (inactive)	-0.135 (inactive)	2.14	0.234 (inactive)	-0.148	0.0857	-0.209	-0.148
C#CCN1C(/C=C/c2ccccc2)C(=O)OC[C@H]1c1ccccc1 (stereo not given in full)	-0.256 and -0.303	0.184 and 0.348	-0.0569 and -0.1	0.301 and 0.398	0.346 and -0.0877	-0.0907 and 0.365	0.165 and 0.833	-1.03 (inactive) and -0.536 (inactive)	-0.151 and 0.465	0.0401 and -0.276	-0.0815 and 0.365	-3.12 (inactive) and -0.539 (inactive)	-7.61 (inactive) and -3.7 (inactive)	-3.5 (inactive) and -1.57 (inactive)	0.447 and 2.09	1.07 (inactive) and 0.53 (inactive)	-0.0766 and -0.215	0.899 and 0.231	0.719 and 0.768	-0.0304 and -0.0311
C=C[C@@H](C)[C@@H](O)c1ccc(O)c2ccccc12	0.306 and 0.254	-0.54 and -0.797	-0.105 and -0.154	-0.262 and -0.0511	-1.51 and -1.17	-0.775 and -0.178	-0.377 and 0.98	1.07 (inactive) and 0.849 (inactive)	-0.774 and -0.854	-0.287 and -0.184	-1.15 and -0.5	-5.87 (inactive) and -14.6 (active)	-19.1 (active) and -19.4 (active)	3.53 (inactive) and 5.23 (inactive)	-0.414 and 0.384	-0.113 (inactive) and 1.61 (inactive)	-0.239 and -0.107	-0.803 and -0.326	-1.25 and -0.933	-0.321 and -0.314
CC(C)=NOCc1ccc(-c2cn([C@@H]3COC[C@H]3O)nn2)cc1	-0.401	0.032	-0.0268	0.543	0.31	-0.766	0.718	0.0937 (inactive)	0.169	0.0722	-0.253	0.279 (inactive)	0.132 (inactive)	-0.738 (inactive)	0.226	0.484 (inactive)	0.0434	0.485	-0.328	-0.0025
COC(=O)[C@@]1(Cc2ccccc2)[C@H]2c3cc(C(=O)N(C)C)n(C[C@H](O)CO)c3C[C@H]2CN1C(=O)c1ccccc1	0.323 and 0.439	-0.347 and 0.188	0.0002 and -0.0065	0.122 and 0.158	1.15 and 1.53	2.1 and 2.01	1.47 and 1.03	1.92 (inactive) and 0.827 (inactive)	0.606 and 0.955	0.174 and 0.192	-0.576 and -0.197	0.745 (inactive) and 0.53 (inactive)	-0.421 (inactive) and 0.883 (inactive)	0.565 (inactive) and 0.696 (inactive)	3.69 and 2.3	-0.527 (inactive) and -0.856 (inactive)	-0.052 and 0.0305	-0.634 and -0.737	-0.349 and -0.0109	-0.228 and 0.0395
Cc1ccc(S(=O)(=O)N[C@H]2COC(=O)[C@@H](C)COC(=O)[C@H](C)NC(=O)CC=C[C@H]2C)cc1	-0.574	1.03	-0.116	0.604	0.192	-0.476	-0.132	0.691 (inactive)	-0.154	-0.0618	0.277	-0.0016 (inactive)	-0.838 (inactive)	-0.351 (inactive)	-0.487	0.147 (inactive)	-0.121	1.17	0.646	-0.0862
